Data from PubChem BioAssay.
Records with an inconclusive call do not appear. Calls of active or inactive are those of the source.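 How the source made its calls, unless noted: active means viability at or below 10% of carrier control in both of two separate runs; inconclusive means viability at or below 10% in only one of the two runs; inactive means the rest.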

Tests used:
[1] = reducers of endogenous Her2 protein level, primary screen, SKBR3 breast tumor cells, AlphaScreen, ATP viability (AID 461;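 active means Her2 level under about 52% in both replicate screens, with viability over 70% of control, limit read from the data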;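 on Her2 level: lower value means less Her2 protein in the cells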;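 on viability: percent of carrier control wells set as 100% viability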); settings: 18-24 h, measured here: SKBR3 viability, ATP luminescence, at 10 µM
[2] = target: Receptor tyrosine-protein kinase erbB-2 (Homo sapiens) (UniProt P04626); assay: as above; settings: 18-24 h, at 10 µM, stronger effect = lower value
[3] = SK-BR-3 cell growth inhibitors, pilot screen, 24 h, human (AID 572); settings: SK-BR-3 viability, CellTiter-Glo luminescence, at 10 µM, stronger effect = lower value;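 further: compound exposure lasted between 18 and 24 h rather than exactly 24 h; 100% = carrier-treated control wells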
[4] = HUVEC growth inhibition – cell-based, human, primary screen (AID 575;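 active means viability at or below 30% in both replicate assays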;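 further: 100% = median of untreated cell wells with 0.1% DMSO on each plate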); settings: HUVEC proliferation, CellTiter-Glo luminescence, 72 h; at 10 µM; stronger effect = lower value
[5] = growth inhibitors of H69AR lung tumor, primary screen, human, duplicate replicates (AID 580;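 active means viability at or under a set limit in both replicates, limit being median viability minus 3 SD, cut at about 48% in these data, passing the limit was not always enough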;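 further: 100% = mean luminescence of untreated wells and 0% = no signal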); settings: H69AR lung tumor cells viability, ATP luminescence, 72 h; at 10 µM; stronger effect = lower value
[6] = reversal of MRP1-mediated doxorubicin resistance, pilot screen, H69AR cells, doxorubicin co-treatment (AID 601;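 active means viability loss from added drug above about 55%, and viability with drug at most 40%, in both replicates, limit read from the data, passing the limit was not always enough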); settings: CellTiter-Glo, 72 h, at 10 µM; for differential viability (reversal): stronger effect = higher value
[7] = 384-well plate pilot, post-Golgi transport modulator project, inhibition of yeast transport mutant growth (AID 636; in the data active means inhibition above about 31%); settings: absorbance 615 nm, about 18 h, stronger effect = higher value
[8] = growth suppression of yeast trafficking mutant, preliminary HTS, modulators of trafficking downstream of Golgi apparatus project, 1536-format plate, OD 615 nm (AID 637; in the data active means inhibition above about 30%); settings: yeast transport mutant growth, absorbance 615 nm, 18 h; stronger effect = higher value
[9] = OD615 S. cerevisiae growth inhibition, permissive medium, pilot counter-assay, permissive growth control for S. cerevisiae lifespan shortening project (AID 705;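 active means growth inhibition above 25% in both replicates, a cutoff set 3 SD above the mean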); settings: OD615, 24 h, at 10 µM, stronger effect = higher value
[10] = Restrictive medium S. cerevisiae growth inhibition, OD615, pilot screen of yeast lifespan reduction project, restrictive growth control (AID 706;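 active means growth inhibition above a set limit, 3 SD over mean compound inhibition, in both replicates, cut at about 43% in these data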;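 further: modified DeaD lifespan yeast strain shifted to restrictive glucose medium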); settings: OD615, 48 h, at 10 µM, stronger effect = higher value
[11] = viability gain of MRP-1-high H69AR cells under doxorubicin, pilot screen, MRP-1 activator project, CellTiter-Glo, duplicate (AID 807;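 active means viability increase at or above a cutoff of the median across tested compounds plus 3 SD, cut at about 8.5% in these data, passing the limit was not always enough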;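 further: compound pretreatment 18-22 h then 72 h combined with doxorubicin; 0% = doxorubicin alone and 100% = vehicle without doxorubicin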); settings: H69AR viability with doxorubicin, CellTiter-Glo luminescence; at 10 µM; stronger effect = higher value
[12] = growth suppression of beta-catenin knockout HCT116, pilot screen, human colon tumor cells (AID 823;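 active means cell viability at or below a set limit in both duplicate runs, the limit being the all-compound median minus 4 SD, cut at about 23% in these data, passing the limit was not always enough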;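 further: 0% = wells killed by 20 µM Hyamine and 100% = untreated DMSO cell wells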); settings: CellTiter-Glo, 60 h, at 10 µM, stronger effect = lower value
[13] = growth suppression of PTEN-deleted HCT116, pilot screen, cell-based, HCT116 clonal line, CellTiter-Glo (AID 824;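 active means viability at or below 27.92% in each of two runs, the all-compound median minus 4 SD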;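 further: 0% = 20 µM Hyamine control and 100% = vehicle cell control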); settings: 60 h, at 10 µM, stronger effect = lower value
[14] = inhibitors of the yeast RAM network, pilot screen, dse1pr::URA3 reporter, 5-FOA selection (AID 869;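 active means inhibition over a set limit, the all-compound mean plus 3 SD, in both replicate runs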;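 further: 0% = DMSO wells with no growth and 100% = 10 µM 1-NA-PP1 with full growth; RAM network block rescues cells from 5-FOA so hits raise OD615 growth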); settings: S. cerevisiae dse1pr::URA3 5-FOA growth, OD615, 2 d; at 10 µM; stronger effect = higher value; strain carries analog-sensitive mutant Cbk1 kinase
[15] = RAM signaling pathway blockade in yeast – S. cerevisiae, Pdr1DBD-CYC8 efflux-inhibited sensitized strain, primary screen (AID 1298;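 active means RAM network inhibition above 8.4% in each of two replicates, 3 SD over the compound average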;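 further: 0% = DMSO untreated cells without growth and 100% = 10 µM 1-NA-PP1 full growth; higher means more yeast growth rescued from 5-FOA killing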); settings: S. cerevisiae cbk1-as DSE1-URA3 strain, 5-FOA growth OD615, 2 d; at 50 µM; stronger effect = higher value
[16] = H69AR cells + 2 uM doxorubicin, measured here: viability with 2 uM doxorubicin, stronger effect = lower value
[17] = H69AR cells, compound alone cytotoxicity

Receptor tyrosine-protein kinase erbB-2 (Homo sapiens), sequence (P04626 whole entry, looked up): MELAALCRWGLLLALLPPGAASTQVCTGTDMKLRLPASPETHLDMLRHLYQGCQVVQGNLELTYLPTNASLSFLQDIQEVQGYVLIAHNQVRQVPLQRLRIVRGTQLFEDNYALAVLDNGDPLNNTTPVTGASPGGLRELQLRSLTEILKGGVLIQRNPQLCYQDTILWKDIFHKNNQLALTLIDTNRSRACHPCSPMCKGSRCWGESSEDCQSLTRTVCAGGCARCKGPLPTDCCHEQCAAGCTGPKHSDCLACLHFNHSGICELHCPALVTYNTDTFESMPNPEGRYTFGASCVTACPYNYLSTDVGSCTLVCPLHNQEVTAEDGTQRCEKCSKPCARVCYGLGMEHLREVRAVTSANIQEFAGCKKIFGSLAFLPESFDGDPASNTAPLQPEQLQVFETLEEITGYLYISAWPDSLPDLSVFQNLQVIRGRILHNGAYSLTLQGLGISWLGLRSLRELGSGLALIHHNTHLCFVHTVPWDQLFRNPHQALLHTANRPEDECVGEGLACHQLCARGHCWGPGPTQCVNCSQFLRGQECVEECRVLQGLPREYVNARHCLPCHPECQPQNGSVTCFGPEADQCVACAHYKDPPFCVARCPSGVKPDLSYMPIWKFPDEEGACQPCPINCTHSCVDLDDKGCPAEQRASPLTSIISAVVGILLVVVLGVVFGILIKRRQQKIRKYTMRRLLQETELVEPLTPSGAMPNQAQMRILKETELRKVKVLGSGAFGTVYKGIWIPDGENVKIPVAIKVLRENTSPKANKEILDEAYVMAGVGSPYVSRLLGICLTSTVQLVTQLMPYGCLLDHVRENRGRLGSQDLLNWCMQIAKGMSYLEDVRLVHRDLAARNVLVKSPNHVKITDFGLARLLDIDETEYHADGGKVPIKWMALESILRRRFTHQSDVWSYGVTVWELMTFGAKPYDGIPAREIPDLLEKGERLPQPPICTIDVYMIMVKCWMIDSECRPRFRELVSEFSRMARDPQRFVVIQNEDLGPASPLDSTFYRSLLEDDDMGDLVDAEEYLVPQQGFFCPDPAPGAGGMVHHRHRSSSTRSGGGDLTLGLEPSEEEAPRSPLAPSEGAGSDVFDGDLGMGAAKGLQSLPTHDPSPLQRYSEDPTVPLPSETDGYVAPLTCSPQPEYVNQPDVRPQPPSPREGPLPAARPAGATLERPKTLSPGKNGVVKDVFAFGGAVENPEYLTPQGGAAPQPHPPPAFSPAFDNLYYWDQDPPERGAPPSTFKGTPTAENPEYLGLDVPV

Structure (SMILES) | viability [1] | Her2 level [2] | viability [3] | viability [4] | viability [5] | differential viability (reversal) ([6]; H69AR cells + 2 uM doxorubicin) | viability [6, 16] | viability [6, 17] | inhibition [7] | inhibition [8] | growth inhibition [9] | growth inhibition [10] | viability increase [11] | viability [12] | viability [13] | inhibition [14] | RAM network inhibition [15]
CCOC(=O)c1sc(NC(=O)c2noc3c2CCCC3)c(C(=O)OCC)c1C | 69.5% | 83% (inactive) | 69.5% (inactive) | 85% (inactive) | 67.8% (inactive) | -13.2% (inactive) | 81% | 67.8% | 1.41% (inactive) | -4.17% (inactive) | -0.315% (inactive) | -5.25% (inactive) | -3.88% (inactive) | 55.2% (inactive) | 55.8% (inactive) | 0.47% (inactive) | 2.96% (inactive)
O=C(c1ccc(Br)cc1)N1CCN(S(=O)(=O)c2ccccc2)CC1 | 113% | 120% (inactive) | 113% (inactive) | 103% (inactive) | 92.6% (inactive) | -2.33% (inactive) | 94.9% | 92.6% | 3.33% (inactive) | 2.33% (inactive) | 4.02% (inactive) | 11.1% (inactive) | -1.15% (inactive) | 84.7% (inactive) | 90.4% (inactive) | 1.71% (inactive) | 1.8% (inactive)
CCN(CC)C(=O)Cn1ncc2c1-c1ccccc1OC2 | 84.5% | 112% (inactive) | 84.5% (inactive) | 98.3% (inactive) | 100% (inactive) | 15.7% (inactive) | 84.7% | 100% | -0.64% (inactive) | 1.33% (inactive) | -13.3% (inactive) | -11.6% (inactive) | 0.84% (inactive) | 105% (inactive) | 100% (inactive) | 2.26% (inactive) | -2.31% (inactive)
CN(C)C(=O)N1CCN(C(=O)c2ccco2)CC1 | 116% | 114% (inactive) | 116% (inactive) | 94.6% (inactive) | 101% (inactive) | 6.83% (inactive) | 94.6% | 101% | 2.4% (inactive) | -3.83% (inactive) | 1.14% (inactive) | 8.06% (inactive) | -1.78% (inactive) | 102% (inactive) | 99.5% (inactive) | 2.13% (inactive) | 0.72% (inactive)
COc1ccc(C/C(N)=N/n2cnnc2)cc1Cl | 94% | 100% (inactive) | 94% (inactive) | 103% (inactive) | 102% (inactive) | 2.52% (inactive) | 99.4% | 102% | -2.21% (inactive) | -0.83% (inactive) | -9.88% (inactive) | -12% (inactive) | -0.81% (inactive) | 95.7% (inactive) | 99.8% (inactive) | 1.04% (inactive) | 2.47% (inactive)
CCCc1cc(C(=O)Nc2sc(C)c(C)c2C(=O)OCC)no1 | 86% | 79% (inactive) | 86% (inactive) | 85.8% (inactive) | 92.6% (inactive) | 0.625% (inactive) | 92% | 92.6% | -1.79% (inactive) | 1.17% (inactive) | -10.7% (inactive) | 2.83% (inactive) | 2.07% (inactive) | 102% (inactive) | 97.9% (inactive) | 3.55% (inactive) | 7.13% (inactive)
CCOC(=O)/C(C#N)=C(/C)c1ccc(OC)cc1 | 96% | 104% (inactive) | 96% (inactive) | 110% (inactive) | 102% (inactive) | 5.39% (inactive) | 96.2% | 102% | -2.53% (inactive) | -7.74% (inactive) | -14.7% (inactive) | -5.52% (inactive) | 0.09% (inactive) | 99.5% (inactive) | 99% (inactive) | 1.11% (inactive) | 3.87% (inactive)
COc1ccccc1CNC(=O)C1CCCN(S(=O)(=O)c2cccc3cccnc23)C1 (stereo not drawn) | 92.5% | 98.5% (inactive) | 92.5% (inactive) | 111% (inactive) | 92% (inactive) | -0.39% (inactive) | 92.3% | 92% | -4.53% (inactive) | -2.17% (inactive) | -5.17% (inactive) | -12.7% (inactive) | -3.42% (inactive) | 90.6% (inactive) | 91.6% (inactive) | 3.08% (inactive) | 6.37% (inactive)
Cc1ccc(N=Cc2ccc[nH]2)c(O)c1 | 96% | 88.5% (inactive) | 96% (inactive) | 76.8% (inactive) | 81.9% (inactive) | -14.5% (inactive) | 96.4% | 81.9% | -2.56% (inactive) | 0.5% (inactive) | -20.2% (inactive) | -5.83% (inactive) | -4.28% (inactive) | 71.8% (inactive) | 88.4% (inactive) | 1.36% (inactive) | 0.26% (inactive)
CCOC(=O)C(C)Sc1nnc(Cc2cc(=O)[nH]c(=O)[nH]2)n1-c1ccc(Cl)cc1 (stereo not drawn) | 92.5% | 96.5% (inactive) | 92.5% (inactive) | 102% (inactive) | 103% (inactive) | 4.81% (inactive) | 98.2% | 103% | 1.54% (inactive) | 5.5% (inactive) | -16.5% (inactive) | -11.5% (inactive) | 0.97% (inactive) | 104% (inactive) | 105% (inactive) | 1.45% (inactive) | 5.81% (inactive)
O=C(c1ccc(Cl)s1)N1CCN(c2nc3ccccc3s2)CC1 | 84% | 78% (inactive) | 84% (inactive) | 69.4% (inactive) | 85.9% (inactive) | -0.215% (inactive) | 86.1% | 85.9% | -3.47% (inactive) | 2.5% (inactive) | 3.6% (inactive) | -3.27% (inactive) | 0.2% (inactive) | 81% (inactive) | 83.7% (inactive) | 2.66% (inactive) | 2.18% (inactive)
CCn1cc(C(=O)NCC2CCCO2)c(=O)c2cc(S(=O)(=O)N(C)C)ccc21 (stereo not drawn) | 85.5% | 113% (inactive) | 85.5% (inactive) | 105% (inactive) | 88.6% (inactive) | 5.47% (inactive) | 83.1% | 88.6% | -0.13% (inactive) | -3.83% (inactive) | -1.35% (inactive) | 1.3% (inactive) | -0.77% (inactive) | 101% (inactive) | 94.9% (inactive) | 2.33% (inactive) | 1.14% (inactive)
Cc1ccc(C(c2sc3ncnn3c2O)N2CC(C)CC(C)C2)cc1 (stereo not drawn) | 118% | 102% (inactive) | 118% (inactive) | 82.8% (inactive) | 97.9% (inactive) | 13.6% (inactive) | 84.3% | 97.9% | -4.53% (inactive) | 1.67% (inactive) | -6.75% (inactive) | -6.62% (inactive) | 4.2% (inactive) | 99.8% (inactive) | 97% (inactive) | 0.24% (inactive) | 1.25% (inactive)
CCCC(=O)C1=C(N(C)c2ccccc2)CC(C)(C)C(C(=O)OC)C1=O (stereo not drawn) | 95% | 81% (inactive) | 95% (inactive) | 97.9% (inactive) | 94.4% (inactive) | 1.22% (inactive) | 93.2% | 94.4% | -2.47% (inactive) | -2.83% (inactive) | -1.78% (inactive) | -2.86% (inactive) | -3.32% (inactive) | 93.7% (inactive) | 92.9% (inactive) | -0.705% (inactive) | 0.26% (inactive)
CCOc1ccccc1NC(=O)CC1Nc2cc(C)c(C)cc2NC1=O (stereo not drawn) | 80.5% | 82% (inactive) | 80.5% (inactive) | 68.7% (inactive) | 59.2% (inactive) | -25.8% (inactive) | 85% | 59.2% | -1.67% (inactive) | -5.5% (inactive) | -16.7% (inactive) | -12.1% (inactive) | -5.9% (inactive) | 77.5% (inactive) | 77.8% (inactive) | 0.04% (inactive) | 5.85% (inactive)
Cc1c(C)n(C)c2ccc(C(=O)NCc3cccs3)cc12 | 93.5% | 87.5% (inactive) | 93.5% (inactive) | 95.7% (inactive) | 90.7% (inactive) | 16.1% (inactive) | 74.6% | 90.7% | -2.8% (inactive) | -4.59% (inactive) | -23.4% (inactive) | 1.59% (inactive) | 3.39% (inactive) | 97.5% (inactive) | 96.8% (inactive) | 1.61% (inactive) | 0% (inactive)
O=C(O)C1CC=CCC1C(=O)Nc1cccc(F)c1 (stereo not drawn) | 94% | 94% (inactive) | 94% (inactive) | 88.1% (inactive) | 87.1% (inactive) | -1.18% (inactive) | 88.3% | 87.1% | -2.99% (inactive) | -5.17% (inactive) | -1.99% (inactive) | -0.35% (inactive) | -0.78% (inactive) | 102% (inactive) | 100% (inactive) | 1.86% (inactive) | 1.15% (inactive)
Cc1ccccc1Cn1cc(/C=N/n2cnnc2)c2ccccc21 | 100% | 99.5% (inactive) | 100% (inactive) | 68.7% (inactive) | 95.4% (inactive) | 13.3% (inactive) | 82% | 95.4% | -2.6% (inactive) | 4.83% (inactive) | 7.88% (inactive) | 23.3% (inactive) | -4.78% (inactive) | 67.8% (inactive) | 61.6% (inactive) | 1% (inactive) | -0.25% (inactive)
CN(C)CCCNC(=O)CCC1CCCCC1 | 93% | 78% (inactive) | 93% (inactive) | 101% (inactive) | 94% (inactive) | 9.09% (inactive) | 84.9% | 94% | -7.16% (inactive) | 1.17% (inactive) | -1.1% (inactive) | -3.73% (inactive) | 0.26% (inactive) | 99.5% (inactive) | 107% (inactive) | 0.2% (inactive) | 6.01% (inactive)
